Nrf2 inh = inhibitors of Nrf2 signaling; 360,000 compounds, 2.1% hits; Potency, µM (doses to about 46 µM), actives largely listed as inhibitors; A549 ARE-Fluc reporter, luciferase luminescence, 18-24 h; AID 504444; further: nearly all actives have a fitted effect of over 60% in size
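Nrf2 function is reported as luminescence of an ARE-controlled luciferase in A549 cells. Compounds were tested at several concentrations, and a CellTiter-Fluor read on the same wells flagged cytotoxicity.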
A549 viability = counter-screen for Nrf2 inhibitors: cytotoxicity in A549 cells | Potency, µM (series often up to 46 µM), usual class: inhibitors | 390,000 compounds, 0.16% hits | A549 ARE-Fluc cells, CellTiter-Fluor viability, 18-24 h | AID 504648
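A549 ARE_Fluc cells in 5% FBS OPTI-MEM were exposed to compounds in concentration-response for 18-24 h at 37 deg C. Viability was read by CellTiter-Fluor fluorescence (Ex 405/Em 525) after 30 min, before the luciferase read.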
mIDH1 inhibitor = inhibitors of human mutant IDH1 R132H | O75874 | IDH1-R132H enzyme, NADPH consumption, diaphorase/resazurin fluorescence | Potency, µM (doses to about 76.6 µM), usual class: inhibitors | 390,000 compounds, 0.093% hits; further: nearly all actives have a fitted effect of over 65% in size
Target sequence (O75874 whole entry R132H, stated change not applied): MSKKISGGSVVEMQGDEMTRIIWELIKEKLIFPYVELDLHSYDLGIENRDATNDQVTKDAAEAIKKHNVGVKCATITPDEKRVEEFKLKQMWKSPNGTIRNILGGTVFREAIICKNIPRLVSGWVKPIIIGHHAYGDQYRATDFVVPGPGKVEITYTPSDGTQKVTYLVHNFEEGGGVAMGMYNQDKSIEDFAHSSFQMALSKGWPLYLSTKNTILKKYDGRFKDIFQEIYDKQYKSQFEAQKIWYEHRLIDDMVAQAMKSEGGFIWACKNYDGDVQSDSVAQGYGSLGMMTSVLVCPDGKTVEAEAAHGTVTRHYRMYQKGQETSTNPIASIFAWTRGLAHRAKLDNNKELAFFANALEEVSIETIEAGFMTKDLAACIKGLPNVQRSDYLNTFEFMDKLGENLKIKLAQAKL
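IDH1-R132H (0.5 ug/mL) preincubated 30 min with compound, then NADPH (0.016 mM) and alpha-KG (2 mM) added; 80 min at RT, pH 7.5. Remaining NADPH coupled via diaphorase/resazurin to fluorescence (540/590 nm); concentration-response curves normalized to no-enzyme control.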
Giardia kill = kills Giardia lamblia; Giardia lamblia trophozoite viability; 340,000 compounds, 0.15% hits; activity change, % at 7.66 µM, hits read low; in the data active means activity change below about -80%; inconclusive means between about -30% and that limit;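 further: parasites exposed to compound for two days anaerobically before the ATP read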
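Compounds were tested on trophozoites seeded at 100 cells/well and held 48 hrs at 37 deg C anaerobically. An ATP-based luminescent kit measured the remaining live cells.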
Nrf2 ARE act = activators of Nrf2 (ARE) signaling | Potency, µM (top dose mostly 46.1 µM), hits mostly activators | AREc32 ARE-luciferase reporter (MCF7-derived line), luminescence, 24 h | AID 624171 | 410,000 compounds, 0.31% hits; further: nearly all actives have a fitted effect of over 65% in size
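Steps: seed AREc32_Fluc cells (1000/well, 5% FBS OPTI-MEM); incubate overnight at 37 deg C; add 23 nL compound; incubate 24 hr; add Steady-Glo; hold 30 min RT; read luminescence.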
Apoferritin bind = candidate novel general anesthetic via apoferritin binding; P02791; apoferritin/1-aminoanthracene competitive binding, fluorescence; Potency, µM (series often up to 77.5 µM), most hits filed as inhibitors; 350,000 compounds, 0.074% hits; further: nearly all actives have a fitted effect of over 20% in size
Target sequence (P02791 2-175 limits assumed): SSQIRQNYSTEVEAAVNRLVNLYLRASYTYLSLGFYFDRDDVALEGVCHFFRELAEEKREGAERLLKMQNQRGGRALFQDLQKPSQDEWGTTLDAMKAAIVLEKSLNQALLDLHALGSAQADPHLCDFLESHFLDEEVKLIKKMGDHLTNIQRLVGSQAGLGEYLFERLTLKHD
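Concentration-response curves derived by four-parameter Hill fitting of normalized fluorescence, where compounds displaced 1-AMA from 10 uM horse apoferritin following a brief 10 min room-temperature incubation; propofol titration acted as positive control.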
Hits are given with their value; - = inactive; ? = inconclusive; . = not tested or not shown; ! = not confirmed by another sample; [ ] = dose if it differs, or a comment. Shown are actives, neighbours in structure and some others; about 2.3% of the full set was active somewhere. Unless noted, the call rests on the fitted dose curve; in most records, active means well fitted curve in the direction sought with a large enough effect; inconclusive means small, poorly fitted or top-dose-only effect, or another doubt; inactive means no such curve, though single readings can be large; an effect the other way counts as inactive or inconclusive.

SMILES | Nrf2 inh | A549 viability | mIDH1 inhibitor | Giardia kill | Nrf2 ARE act | Apoferritin bind
CC1(C(=O)O)NCCc2cc(O)c(O)cc21 (configuration not stated) | . | . | . | . | . | -
Nc1cc(S(=O)(=O)Nc2ccc(Cl)cc2)ccc1N1CCOCC1 | 16µM | - | - | - | - | -
COc1cc(/C=C(\C#N)c2ccccn2)cc(OC)c1O | - | - | - | - | 13µM | -
CCCC/C=C/[C@H](c1ccccc1)[C@H](CO)Cc1ccc([N+](=O)[O-])cc1 | ? | - | . | - | . | -
CCOC(=O)c1sc(=S)n(C)c1NC(=O)c1ccc(F)cc1 | 23µM | - | - | - | - | -
CC(C)c1ccc(Nc2nc3ccc(C(=O)c4ccccc4)cc3n3cnnc23)cc1 | ? | - | - | . | - | -
Cc1cc(C(=O)COC(=O)c2ccc(N)c([N+](=O)[O-])c2)c(C)n1Cc1ccc2c(c1)OCO2 | - | - | - | - | - | -
O=C(Nc1nnc([C@H]2C[C@H](O)[C@@H](CO)O2)s1)Nc1ccc(F)cc1F | . | . | . | . | - | .
COCCCNc1oc(-c2ccc(COc3ccc(Cl)cc3)o2)nc1C#N | 23µM | - | - | . | - | -
CC(C)C[C@H]1COc2cc(N(C)CCO)ccc2S(=O)(=O)N1 | . | . | . | . | - | .
CC(C)Cn1c([N+](=O)[O-])nc2c1c(=O)[nH]c(=O)n2C | - | ? | - | - | ? | -
CCc1ccc(S(=O)(=O)Nc2c(NC3CCCCC3)c3ccccc3oc2=O)cc1 | 26µM | - | - | - | - | ?
Cc1c(-c2ccccc2)c(=O)oc2c(CN3CCCC3)c(O)ccc12 | . | ? | - | . | - | -
O=C(CN1CCC(c2nc3ccccc3s2)CC1)NCc1cccs1 | 7.3µM | -[1.84 µM] | - | - | - | -
Oc1cccc2ccc(/C=C/c3c(F)cccc3Cl)nc12 | - | - | - | - | 1µM | ?
COc1ccc(C2=NN(C(=O)c3ccncc3)C(c3ccccc3O)C2)cc1 (configuration not stated) | ? | - | ? | - | - | -
COCCN(Cc1ccccc1)C(=O)c1cccc(S(=O)(=O)N2CCN(c3ccc(F)cc3)CC2)c1 | - | - | - | - | - | .
COc1ccccc1NS(=O)(=O)c1cccc(C(=O)N/N=C/c2c(C)nn(-c3ccccc3)c2N2CCCC2)c1 | 18.4µM | - | - | - | - | -
c1ccc(-n2ncc3c(NC4CCCCCC4)ncnc32)cc1 | ? | - | - | ? | - | -
COc1ccc(-c2noc(CSc3nc4ccccc4[nH]3)n2)cc1OC | 21µM | - | - | . | - | -
COc1ccc(Br)cc1S(=O)(=O)N1CCN(S(=O)(=O)c2ccc3c(c2)OCCO3)CC1 | ? | - | . | . | . | .
O=C(c1ccc(CSc2nc3ccncc3n2Cc2cccc(F)c2)cc1)N1CCCCC1 | 23.1µM | - | - | . | - | ?
O=C(CSC1=NCCS1)Nc1ccc(S(=O)(=O)N2CCCCCC2)cc1 | 14.6µM | - | - | - | - | ?
O=C(NCc1ccccc1)c1cc(C2COCCN2C(=O)c2ccc3c(c2)CCO3)on1 (configuration not stated) | . | . | . | . | - | .
COc1ccc(NC(=O)c2ccc([N+](=O)[O-])s2)c([N+](=O)[O-])c1 | - | - | - | ? | 10µM | -
SMILES | Nrf2 inh | A549 viability | mIDH1 inhibitor | Giardia kill | Nrf2 ARE act | Apoferritin bind
N#Cc1ccc(CN2CCN(C(=O)CNC(=O)Cc3cccc4ccccc34)CC2)cc1 | 5.8µM | - | - | - | - | .
CC(C)(C)c1ccc(Cn2nnc3c(=O)[nH]c(C4CCN(C(=O)c5ccco5)CC4)nc32)cc1 | 25.9µM | ? | ? | - | - | -
CC(=O)c1c(C)[nH]c(C(=O)CN2CCN(S(=O)(=O)c3ccccc3[N+](=O)[O-])CC2)c1C | 21µM | - | - | - | - | .
COc1cccc2c1C(=O)c1c(O)c3c(c(O)c1C2=O)C[C@@](O)(C(=O)CO)C[C@@H]3O[C@@H]1C[C@H](N)[C@H](O)[C@H](C)O1 | . | . | . | . | . | -
CCOc1ccc(N2C(=O)c3[nH]nc(-c4ccc(OC)cc4)c3C2c2cccs2)cc1 (configuration not stated) | 23µM | ? | . | . | - | -
N#CC1=C(SCC(=O)NC23CC4CC(CC(C4)C2)C3)NC(=O)C(C#N)C12CCCCC2 (configuration not stated) | 15µM | ? | - | - | - | -
Nc1nc(NCc2ccco2)nc(N2CCOCC2)c1[N+](=O)[O-] | ? | - | - | - | ? | -
CCOC(=O)N1CCN(c2ccc(S(=O)(=O)N(Cc3ccccc3)Cc3ccccc3)cn2)CC1 | 16µM | - | - | - | - | -
S=C(NC1CC2CCC1C2)N1CCN(c2cccc(Cl)c2)CC1 (configuration not stated) | 16µM | - | - | - | - | -
O=C(CCCCn1c(=O)c2ccccc2n(Cc2ccccc2F)c1=O)NCc1ccc2c(c1)OCO2 | - | - | - | . | - | -
Cc1ccc(C)c(N2CCN(CCCNC(=O)c3cnn(-c4ccc(F)cc4)c3C3CCN(C(=O)OC(C)(C)C)CC3)CC2)c1 | ? | 18µM | - | . | - | -
COc1ccc(CCN2C(=O)c3[nH]nc(-c4ccccc4O)c3C2c2ccc(OC)cc2)cc1 (configuration not stated) | - | - | - | . | - | -
CC[N+](CC)(CC)CCOc1cccc(OCC[N+](CC)(CC)CC)c1OCC[N+](CC)(CC)CC | - | - | - | - | - | -
COc1ccc(-c2c3c(=O)n(C)c(=O)n(C)c3c3n2-c2ccccc2NC3c2ccc(OC)cc2)cc1 (configuration not stated) | - | - | - | . | - | -
c1ccc(Oc2ncnc3oc(-c4ccccc4)cc23)cc1 | . | - | - | - | - | -
COc1ccc2oc(=O)c(C(=O)Nc3cccc(C(=O)O)c3)cc2c1 | ? | - | - | . | - | -
CCCCNC(=O)c1nn(C)c2c1CSc1ccccc1-2 | 21µM | - | - | . | - | -

Compound activity as filed in PubChem BioAssay.
